Among the data in PubChem BioAssay are z-score and composite z-score values, retold here.

SMILES strings stand for the structures. The source made the active and inactive calls.

Assay [1] is described as follows: optical density shifts of acrAB sulA E. coli – strain DRC41, OD650, 48 h, E. coli filamentation inducer project, primary screen (AID 1152).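 Also: E. coli MC1000 strain DRC41 lacking acrAB efflux pump and sulA.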 As to conditions: higher = more signal, called active from +8 up or from −8 down.
A short description of assay [2]: probe aLefty1 binding on compound microarray – biochemical, small-molecule microarray, 635/667 nm fluorescence, primary screen (AID 1153).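 Also: score merges spot fluorescence with signal-to-noise ratio from the scanned slide images.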 The following applies: higher = more signal.
Assay [3] in a line: plasmodial surface anion channel blockers, osmotic lysis – cell-based, P. falciparum Indochina, OD700, 1 h, primary screen (AID 1154). As to conditions: P. falciparum Indochina infected RBC osmotic lysis, higher = more signal, called active from +8 up or from −8 down.
Assay [4] is described as follows: plasmodial surface anion channel blockers, osmotic lysis – cell-based, P. falciparum Indochina, OD700, 2 h, primary screen (AID 1155).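 Also: lysis reports solute entry through the parasite surface anion channel PSAC.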 The following applies: P. falciparum Indochina infected erythrocytes, higher = more signal, called active from +8 up or from −8 down.
Assay [5] in a line: changes in parasitized red cell lysis, either direction – P. falciparum Indochina, OD700, 3 h, PSAC antagonist project, primary screen (AID 1156). As to conditions: P. falciparum-infected erythrocytes, osmotic lysis, higher = more signal, called active from +8 up or from −8 down.
Assay [6] is described as follows: plasmodial surface anion channel blockers, osmotic lysis – cell-based, P. falciparum Indochina, OD700, 18 h, primary screen (AID 1157). As to conditions: P. falciparum Indochina infected erythrocytes, osmotic lysis OD700, 18 h; higher = more signal, called active from +8 up or from −8 down.
Assay [7] is described as follows: S6 kinase pathway phospho-S6 level changes – cell-based, A549, cytoblot, luminescence, serum-stimulated, primary screen (AID 1158).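 Also: serum-stimulated A549 lung adenocarcinoma cells; signal is phosphorylated S6 detected by cytoblot immunostaining with HRP secondary.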 The following applies: 5 h, higher = more signal.
Assay [8] has as its target NADPH oxidase 2 (Homo sapiens) (UniProt P04839). The assay is described as follows: compounds shifting NOX2 Amplex Red fluorescence – cell-based, HEK293-NOX2, PMA-stimulated, NOX inhibitor project, primary screen (AID 1159). Also: test concentration not given here. As to conditions: 45 min, higher = more signal, called active from +8 up or from −8 down.
Assay [9] concerns the target NADPH oxidase 4 (Homo sapiens) (UniProt Q9NPH5). The experiment in a line: compounds shifting NOX4 Amplex Red fluorescence – cell-based, HEK293-NOX4, tetracycline-induced, NOX inhibitor project, primary screen (AID 1160). The following applies: HEK293-NOX4, Amplex Red H2O2 fluorescence, 45 min; higher = more signal, called active from +8 up or from −8 down.
Assay [10] addresses NADPH oxidase 5 (Homo sapiens) (UniProt Q96PH1). The assay is described as follows: compounds shifting NOX5 Amplex Red fluorescence – cell-based, HEK293-NOX5, NOX inhibitor project, primary screen (AID 1161). The following applies: HEK293-NOX5, ionomycin, 45 min, higher = more signal.
Assay [11] in a line: compound effects on lung adenocarcinoma cell viability – A549, calcein-AM fluorescence, 48 h, basal, profiling panel (AID 1162). Also: test concentration not given here. The following applies: higher = more signal.
Assay [12] in a line: compound effects on differentiated 3T3-L1 adipocyte viability – cell-based, 3T3-L1 adipocytes, calcein-AM fluorescence, 48 h, basal, profiling panel (AID 1163). Also: test concentration not given here. As to conditions: 3T3-L1 adipocytes viability, higher = more signal.
Assay [13] can be described thus: compound effects on hepatocellular carcinoma cell viability – HepG2, calcein-AM fluorescence, 48 h, basal, profiling panel (AID 1164). Also: test concentration not given here. As to conditions: higher = more signal.
The nature of assay [14]: compound effects on multiple myeloma cell viability – MM1S, calcein-AM fluorescence, 48 h, basal, profiling panel (AID 1165).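 Also: viability of MM1S multiple myeloma cells under basal unstimulated conditions; test concentration not given here.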 The following applies: higher = more signal.
The nature of assay [15]: calcein-AM signal in unstimulated myeloma cells – cell-based, calcein-AM fluorescence, 48 h, PK04 Diversity Set, profiling panel (AID 1166).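 Also: cells grown under basal conditions without added stimulus; test concentration not given here.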 The following applies: RPMI8226 myeloma viability, higher = more signal.
Assay [16] can be described thus: JC-1 mitochondrial signal, unstimulated HepG2 cells – cell-based, JC-1 fluorescence, 24 h, 100 nL compound, profiling panel (AID 1167). Also: test concentration not given here. As to conditions: HepG2 mitochondrial potential, higher = more signal.
Assay [17] can be described thus: JC-1 mitochondrial signal, unstimulated adipocytes – cell-based, JC-1 fluorescence, 3T3-L1 adipocytes, 24 h, 100 nL compound, profiling panel (AID 1168). Also: test concentration not given here. As to conditions: JC-1 mitochondrial fluorescence, higher = more signal, called active from +8 up or from −8 down.
Assay [18] is described as follows: JC-1 mitochondrial signal, unstimulated myeloma cells – cell-based, JC-1 fluorescence, RPMI8226, 24 h, 100 nL compound, profiling panel (AID 1169). Also: test concentration not given here. As to conditions: JC-1 mitochondrial potential fluorescence, higher = more signal.
A short description of assay [19]: JC-1 mitochondrial signal, unstimulated MM1S myeloma – cell-based, JC-1 fluorescence, 24 h, 100 nL compound, profiling panel (AID 1170). Also: test concentration not given here. The following applies: MM1S mitochondrial potential, higher = more signal.
The nature of assay [20]: resazurin metabolic signal in A549 cells – cell-based, resazurin fluorescence, 24 h, PK04 Diversity Set, profiling panel (AID 1171). Also: test concentration not given here. As to conditions: A549 viability, higher = more signal, called active from +8 up or from −8 down.

NADPH oxidase 2 (Homo sapiens), sequence (P04839 whole entry, looked up): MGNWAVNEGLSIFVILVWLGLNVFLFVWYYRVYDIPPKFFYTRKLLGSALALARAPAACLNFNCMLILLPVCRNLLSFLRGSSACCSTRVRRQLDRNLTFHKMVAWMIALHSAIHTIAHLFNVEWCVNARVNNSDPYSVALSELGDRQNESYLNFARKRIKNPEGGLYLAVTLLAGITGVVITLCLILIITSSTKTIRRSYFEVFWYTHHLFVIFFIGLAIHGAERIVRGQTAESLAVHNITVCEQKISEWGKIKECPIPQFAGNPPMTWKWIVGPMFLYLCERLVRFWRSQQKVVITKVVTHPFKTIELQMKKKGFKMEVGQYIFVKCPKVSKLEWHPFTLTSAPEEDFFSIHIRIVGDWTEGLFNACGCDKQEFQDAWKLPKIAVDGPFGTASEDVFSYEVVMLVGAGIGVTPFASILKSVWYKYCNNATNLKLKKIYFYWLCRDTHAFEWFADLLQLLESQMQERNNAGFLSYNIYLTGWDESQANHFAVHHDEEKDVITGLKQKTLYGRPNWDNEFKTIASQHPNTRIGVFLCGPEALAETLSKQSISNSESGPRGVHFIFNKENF
NADPH oxidase 4 (Homo sapiens), sequence (Q9NPH5 whole entry, looked up): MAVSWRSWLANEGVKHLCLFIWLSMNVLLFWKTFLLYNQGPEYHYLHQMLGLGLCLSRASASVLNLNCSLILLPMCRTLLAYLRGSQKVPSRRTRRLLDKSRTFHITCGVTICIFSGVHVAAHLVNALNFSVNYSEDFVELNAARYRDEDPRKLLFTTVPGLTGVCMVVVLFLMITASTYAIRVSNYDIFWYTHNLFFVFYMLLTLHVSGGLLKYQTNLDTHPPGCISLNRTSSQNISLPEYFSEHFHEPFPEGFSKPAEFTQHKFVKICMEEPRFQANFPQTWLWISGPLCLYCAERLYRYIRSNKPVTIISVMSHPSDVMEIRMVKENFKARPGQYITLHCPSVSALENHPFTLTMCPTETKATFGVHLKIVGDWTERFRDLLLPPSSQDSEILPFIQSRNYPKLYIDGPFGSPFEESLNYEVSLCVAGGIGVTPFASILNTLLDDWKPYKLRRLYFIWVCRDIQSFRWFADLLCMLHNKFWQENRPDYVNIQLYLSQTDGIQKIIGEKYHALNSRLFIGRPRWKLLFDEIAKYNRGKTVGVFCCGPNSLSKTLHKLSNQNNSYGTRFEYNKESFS
NADPH oxidase 5 (Homo sapiens), sequence (Q96PH1 whole entry, looked up): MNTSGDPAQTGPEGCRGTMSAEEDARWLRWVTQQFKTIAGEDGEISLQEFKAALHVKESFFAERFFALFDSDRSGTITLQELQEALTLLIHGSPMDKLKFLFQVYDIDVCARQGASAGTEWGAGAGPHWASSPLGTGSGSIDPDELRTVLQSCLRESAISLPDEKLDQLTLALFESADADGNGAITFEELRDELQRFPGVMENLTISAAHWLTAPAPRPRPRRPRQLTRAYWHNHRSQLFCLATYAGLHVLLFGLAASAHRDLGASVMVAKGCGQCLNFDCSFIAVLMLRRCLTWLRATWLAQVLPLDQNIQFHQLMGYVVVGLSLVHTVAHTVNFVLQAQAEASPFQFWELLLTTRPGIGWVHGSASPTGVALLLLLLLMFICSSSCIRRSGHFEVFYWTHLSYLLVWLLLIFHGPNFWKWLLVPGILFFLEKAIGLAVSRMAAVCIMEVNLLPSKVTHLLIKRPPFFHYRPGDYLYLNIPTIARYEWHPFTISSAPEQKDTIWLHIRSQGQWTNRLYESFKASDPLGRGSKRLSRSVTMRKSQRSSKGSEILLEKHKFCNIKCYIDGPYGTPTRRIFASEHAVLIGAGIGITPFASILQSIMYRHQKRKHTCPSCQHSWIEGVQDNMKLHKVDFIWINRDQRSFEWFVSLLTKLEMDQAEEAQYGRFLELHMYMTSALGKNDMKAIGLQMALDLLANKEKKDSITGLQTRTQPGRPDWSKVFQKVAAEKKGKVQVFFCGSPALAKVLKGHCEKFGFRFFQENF

`[N-]=[N+]=NCc1ccccc1C[C@]1(C(=O)NCC(O)CO)N=C(c2ccc(OCCCO)cc2)O[C@H]1c1ccccc1CN=[N+]=[N-]` (stereo not given in full): the z-score in [1] is -0.0074 (inactive); in assay [3], 19.3 (active); in [4], 2.49 (inactive); in [5], 1.81 (inactive); in [6], -0.481 (inactive); in [7], 1.67. The z-score is -1.97 (inactive) in assay [8]; -2.19 (inactive) in [9]; -1.41 in assay [10]; -0.905 in [11]; 1.01 in assay [12]; -0.426 in [13]. Further, the z-score in assay [14] was -2.3; in [15], -2.6; in assay [16], 0.136; in assay [17], -0.323 (inactive); in assay [18], -1.02; in [19], -0.555. In addition, the z-score in assay [20] is -0.402 (inactive). Besides, the composite z-score in [2] turned out to be 0.865.
In the case of `CCOC(=O)C[C@H]1[C@H](OC(=O)Cc2ccc3c(c2)OCO3)[C@@H](NC(=O)Cc2ccc(OC)cc2)c2cc(OCCCO)ccc2N1C(=O)c1ccccc1`, the z-score in assay [1] was 1.53 (inactive); in assay [3] it was 1.8 (inactive); in [4] it was 0.263 (inactive); in assay [5], -0.729 (inactive); in assay [6] it was -0.33 (inactive); in assay [7], -0.295. Moreover, the z-score is -1.25 (inactive) in [8]; 0.689 (inactive) in assay [9]; 0.267 in assay [10]; 0.208 in assay [11]; -0.0437 in assay [12]; 0.547 in assay [13]. Moreover, the z-score is 1.08 in assay [14]; 0.192 in assay [15]; 0.873 in [16]; -1.1 (inactive) in [17]; 0.192 in assay [18]; -0.606 in assay [19]. Besides, in [20], the z-score is -0.0709 (inactive). Also, in assay [2], the composite z-score was 0.0903.
As to `COC(=O)C[C@H]1O[C@]2(C(=O)N(C)c3ccccc32)[C@@H](C)[C@@H]1[Si](C)(C)c1ccc(C)cc1`, the z-score in [1] is 1.6 (inactive); in assay [3], 2.58 (inactive); in assay [4], 0.894 (inactive); in assay [5], 0.0094 (inactive); in [6], 0.426 (inactive); in [7] it was 0.559. For the same compound, the z-score was 0.626 (inactive) in assay [8]; 0.00059 (inactive) in assay [9]; -1.59 in assay [10]; -1.55 in assay [11]; 0.163 in [12]; -0.151 in assay [13]. Further, the z-score was -1.5 in assay [14]; -4.12 in assay [15]; -0.39 in assay [16]; 0.329 (inactive) in [17]; -0.991 in assay [18]; 0.413 in assay [19]. Further, the z-score in assay [20] is -0.447 (inactive). The composite z-score in assay [2] is -0.0789.
In the case of `C=CC[C@]12N=C(c3ccc(OCCCO)cc3)O[C@H]1c1ccccc1N(C)C2=O`, the z-score in assay [1] is -0.0028 (inactive); in assay [3] it was 31.9 (active); in [4] it was 31.8 (active); in assay [5], 4.16 (inactive); in assay [6] it was 3.07 (inactive); in assay [7], 0.289. In addition, the z-score is -2.49 (inactive) in assay [8]; -0.582 (inactive) in [9]; -1.8 in [10]; -1.3 in assay [11]; 0.614 in [12]; -0.593 in assay [13]. Further, the z-score in [14] is -1.14; in [15] it was -3.83; in assay [16], 0.422; in assay [17], -0.427 (inactive); in [18], -1.17; in [19] it was 0.203. Moreover, the z-score in assay [20] was -1.12 (inactive). Moreover, the composite z-score in assay [2] is 1.11.
